# Screening results deposited in PubChem by Broad Institute.
# Only some compounds are listed: those with a hit (about 2.2% of all), similar ones and a draw of the others.
# DENV2 CPE rescue: protects cells from dengue virus 2 cytopathic effect; DENV2-infected cells, cytopathic effect rescue, plate reader; CPE inhibition, % at 9.99 µM; 350,000 compounds, 1.7% hits; AID 651640; in the data active means CPE inhibition above about 20%, passing the limit was not always enough; inconclusive means no clear call, values can overlap the other calls; tested in BHK-21 cells;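 further: 0% = median of neutral control wells and 100% = median of positive control wells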
# Statin myotox sup: suppression of simvastatin myotoxicity; C2C12 myotubes + simvastatin, ATP luminescence, 48 h; scaled: DMSO 0, geranylgeraniol control 100; rescue of ATP level, % at 7.49 µM; 330,000 compounds, 0.78% hits;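 active means mean ATP rescue above about 67%, or every replicate alone reaching that limit, limit read from the data, passing the limit was not always enough; inconclusive means no clear call, values can overlap the other calls; inactive means mean under the limit and some replicate under it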;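 further: myotubes were challenged with 10 µM simvastatin during compound exposure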
# miR122 inh: miR-122 inhibition in Huh7 cells | Huh7 miR-122 Renilla luciferase sensor, 48 h; neutral wells = 0, positive control = 100 | activation (reporter increase), % at 12.5 µM | AID 602342 | 340,000 compounds, 0.3% hits;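 active means mean replicate activation score at least 90 and every replicate individually at or above 90; inconclusive means only one of the two criteria met; inactive means neither criterion met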;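 further: higher luciferase means less miR-122 activity so hits act as miR-122 inhibitors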
# PvdQ inh: P. aeruginosa PvdQ acylase inhibition | AID 488965 | purified PvdQ acylase, fluorescence plate reader | inhibition, % at 10 µM | 340,000 compounds, 0.063% hits; in the data active means inhibition above about 30%, passing the limit was not always enough; inconclusive means no clear call, values can overlap the other calls;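 further: 0% = vehicle neutral wells and 100% = reference inhibitor wells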
# PGC1a acetyl inh: modulators of PGC1a acetylation; U2OS PGC1a acetylation, AlphaScreen anti-acetyl-lysine; with virally co-expressed GCN5 acetyltransferase; inhibition, % at 15.6 µM; 350,000 compounds, 0.17% hits;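 active means every replicate shows inhibition of at least 40%; inconclusive means mean inhibition at least 40% but some replicate below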;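 further: 0% = neutral control wells and 100% = positive control wells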
# The depositor's hits bear a star; ? = inconclusive; . = no result shown; [ ] = remark or other dose.
SMILES,DENV2 CPE rescue,Statin myotox sup,miR122 inh,PvdQ inh,PGC1a acetyl inh
C[C@H]1CN([C@@H](C)CO)S(=O)(=O)c2ccc(C#Cc3ccccc3)cc2O[C@H]1CN(C)CC1CC1,35*,-7,-7[16.7 µM],.,-17
CCOC(=O)c1ccc(NS(=O)(=O)c2cc(C)ccc2OC)cc1,.,-5,373*,-17,-19
C[C@@H]1CCCCO[C@H](CN(C)C(=O)Nc2ccc(F)cc2)[C@H](C)CN([C@@H](C)CO)C(=O)c2cc(NC(=O)Nc3ccc(F)cc3)ccc2O1,10,.,1[16.7 µM],.,-4
C[C@H]1CN([C@@H](C)CO)C(=O)c2cc(NC(=O)C3CC3)ccc2O[C@@H]1CN(C)C(=O)Nc1cccc2ccccc12,?,1,4[16.7 µM],.,6
COc1ccc(NC(=O)N(C)C[C@@H]2Oc3c(NC(=O)c4nc5ccccc5s4)cccc3C(=O)N([C@@H](C)CO)C[C@@H]2C)cc1,12,.,1[16.7 µM],.,-6
CO[C@H]1CN(C)C(=O)c2ccc(NC(=O)C3CCC3)cc2OC[C@H](C)N(C)C[C@@H]1C,-11,.,.,.,.
CC(=O)NCC(=O)NC1CCCc2c1cnn2-c1ccc(C(C)(C)C)cc1 (stereo not given),31*,-4,-2,-5,-8
Cn1cnc(S(=O)(=O)N2CC[C@@H]3[C@H](CO)Nc4ccc(C#Cc5ccccc5)cc4[C@@H]32)c1,.,-19,-10[16.7 µM],.,1
O=[N+]([O-])c1ccc(N2CCCC2)nc1,-4,.,-5,39*,-4
CC1CCN(C(=O)C2CC(c3ccc(F)cc3)=NO2)CC1 (stereo not given),0,7,.,-8,16
FC(F)(F)c1ccc(CN2C[C@@H]3C(c4ccc(C(F)(F)F)cc4)C4(c5cccnc5)CC3(C4)[C@H]2c2ccccc2)cc1 (stereo not given in full),16,119*,-4,-5,-5
C[C@H]1CN([C@@H](C)CO)C(=O)c2cccc(NC(=O)Nc3ccccc3)c2O[C@@H]1CN(C)Cc1ccncc1,16,-18,10[16.7 µM],.,2
CC(C)c1cn(CC[C@@H]2CC[C@@H](NS(=O)(=O)c3ccccc3)[C@H](CO)O2)nn1,2,8,.,.,-1
COc1cccc(-c2ccc(C3[C@@H]4CN(S(=O)(=O)c5ccccc5C)C[C@H]3N4)cc2)c1 (stereo not given in full),1,.,.,.,-3
CCOC(=O)c1ccc(NC(=O)C2CC3CCC2C3)cc1 (stereo not given),11,.,-2,.,-15
Cc1ccc(NS(=O)(=O)c2cc(Br)cnc2N)cc1C,-2,0,144*,-4,2
C[C@H](NC(=O)C[C@H]1C=C[C@H](NC(=O)C2CCOCC2)[C@H](CO)O1)c1ccccc1,-5,-1,.,.,2
Cc1noc(C)c1S(=O)(=O)Nc1ccc2c(c1)CC(=O)N([C@H](C)CO)C[C@H](C)[C@H](CN(C)Cc1ccc(Cl)c(Cl)c1)O2,7,-2,2[16.7 µM],.,2
COc1ccc(-c2ccc3c(c2)S(=O)(=O)c2cccc(C(=O)NCCOc4ccccc4Cl)c2C3=O)cc1OC,22*,-1,-5,7,0
OCCCc1cn(CC2CCCCC2)nn1,48*,9,2,-14,-7
N#C[C@@H]1[C@H](c2ccccc2-c2ccccc2)[C@@H](CO)N1C(=O)NC1CCCCC1,45*,.,.,.,-1
C[C@H](CO)N1C[C@H](C)[C@@H](CN(C)S(C)(=O)=O)Oc2ccc(NC(=O)CCC(F)(F)F)cc2CC1=O,0,2,-13[16.7 µM],.,-3
COc1cc2nc(N(C)C)nc(N)c2cc1OC,.,78*,-5,0,12
C[C@@H]1CN([C@H](C)CO)C(=O)Cc2cc(NS(=O)(=O)c3cn(C)cn3)ccc2O[C@@H]1CN(C)CC1CCCCC1,34*,13,-1[16.7 µM],.,-4
COc1ccc(S(=O)(=O)N[C@H]2CC[C@H](CC(=O)NCCc3ccncc3)O[C@H]2CO)cc1,23*,-3,.,.,9
SMILES,DENV2 CPE rescue,Statin myotox sup,miR122 inh,PvdQ inh,PGC1a acetyl inh
O=C(C[C@@H]1CC[C@@H](NC(=O)Nc2cccc(F)c2)[C@@H](CO)O1)NCC1CC1,1,6,-15[16.7 µM],.,5
CC(C)NC(=O)Nc1ccc2c(c1)C(=O)N([C@H](C)CO)C[C@H](C)[C@@H](CN(C)C(=O)NC1CCCCC1)OCCCC[C@@H](C)O2,0,.,-4[16.7 µM],.,-8
Cc1cc(N2CCN(c3cccc(C)c3C)CC2)nc(-c2ccccc2)n1,.,117*,3,-8,-1
COc1ccc(S(=O)(=O)Nc2ccc3c(c2)C(=O)N([C@H](C)CO)C[C@H](C)[C@H](CN(C)Cc2ccc4c(c2)OCO4)OCCCC[C@H](C)O3)cc1,59*,-204,-13[16.7 µM],.,-16
Brc1cccc(OCCN2CCCCC2)c1,.,.,.,-5,.
CN1C(=O)c2cc(NC(=O)c3cccs3)ccc2OC[C@H]2O[C@@H](CC(=O)NCC3CC3)CC[C@H]21,20,10,33[16.7 µM],.,-5
Cc1ccc(SCC(=O)Nc2ccc(-c3nc4ccccc4[nH]3)cc2)cc1,38*,-9,10,-11,-26
CCSc1nc(-c2ccc(OC)cc2)cc(-c2ccccc2)c1C#N,9,-31,3,-9,24
CC(=O)N1[C@@H]2Cn3c(ccc(C4=CCCCC4)c3=O)[C@H]1[C@@H](C(=O)NC1CCCC1)[C@@H]2CO,8,9,-2[16.7 µM],.,.
O=C(C[C@@H]1CC[C@@H]2[C@H](COC[C@@H](O)CN2S(=O)(=O)c2ccc(F)cc2)O1)NCc1ccc(Cl)c(Cl)c1,29*,5,29[16.7 µM],.,-3
COc1ccc2c3c([nH]c2c1)[C@H](CO)NCC31CN(Cc2cc(F)ccc2F)C1,9,.,.,.,4
COc1ccc(NS(=O)(=O)c2cccc(NC(=O)COc3ccccc3[N+](=O)[O-])c2)cc1,3,-3,146*,-17,-11
O=C(CSc1nc2ccccc2c(=O)n1-c1ccccc1F)NC1CC1,22*,8,0,-11,.
CCNC(=O)C[C@@H]1C=C[C@H](NC(=O)C2CC2)[C@H](CO)O1,0,-2,.,.,3
O=S(=O)(NCc1c(Cl)cccc1Oc1ccccc1)c1ccccc1,32*,30,.,-13,34
CN1c2ccc(-c3cccc(C#N)c3)cc2[C@@H]2[C@@H](CCN2C(=O)C2CC2)[C@H]1CO,-1,.,.,.,-2
COc1ccc(OC)c(S(=O)(=O)Nc2ccc(C(N)=O)cc2)c1,13,45,40,-5,0
CCCCc1nc2cc(C(=O)NCc3cn(C)nc3C)ccc2o1,47*,.,-5,-10,10
CCc1ccc(NC(=O)N(CCCN2CCOCC2)Cc2cccs2)cc1,34*,-47,-6,-6,12
